Tests used:
Experiment in all cases: DAPPL (digital affinity profiling via proximity ligation, sequencing); 10 mM Tris-HCl pH 7.5, 50 mM NaCl, 1 mM DTT, 4% glycerol, room temperature, 30 min; GST-TFs on glutathione beads, 16-mer random dsDNA library, 0.1% formaldehyde crosslink after washing; high values mean tight binding
[1] = molecular target: SPIB (Homo sapiens, UniProt Q01892 1-262); details: protein: recombinant; tags: N-terminal GST; dsDNA, one strand shown
How it was run: (§1)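 Binding signal is each hexamer's read frequency for a factor divided by its frequency in the tag-only sample. The factors were GST-fused human transcription factors from yeast, captured on glutathione beads, DNA-barcoded and pooled with that sample. Pools were incubated with 200 nmole of a random double-stranded 16-mer DNA library in Tris/NaCl/DTT/glycerol buffer at room temperature for 30 min, then washed, crosslinked with 0.1% formaldehyde, proximity-ligated with BsaI/T4 ligase (1 h, 37 °C), PCR-amplified and sequenced on an Illumina NextSeq500.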

[2] = molecular target: HSF1 (Homo sapiens, UniProt Q00613 1-529); details: protein: recombinant; tags: N-terminal GST; chain copies: 3; dsDNA, one strand shown
Chain of HSF1 (Q00613 whole entry): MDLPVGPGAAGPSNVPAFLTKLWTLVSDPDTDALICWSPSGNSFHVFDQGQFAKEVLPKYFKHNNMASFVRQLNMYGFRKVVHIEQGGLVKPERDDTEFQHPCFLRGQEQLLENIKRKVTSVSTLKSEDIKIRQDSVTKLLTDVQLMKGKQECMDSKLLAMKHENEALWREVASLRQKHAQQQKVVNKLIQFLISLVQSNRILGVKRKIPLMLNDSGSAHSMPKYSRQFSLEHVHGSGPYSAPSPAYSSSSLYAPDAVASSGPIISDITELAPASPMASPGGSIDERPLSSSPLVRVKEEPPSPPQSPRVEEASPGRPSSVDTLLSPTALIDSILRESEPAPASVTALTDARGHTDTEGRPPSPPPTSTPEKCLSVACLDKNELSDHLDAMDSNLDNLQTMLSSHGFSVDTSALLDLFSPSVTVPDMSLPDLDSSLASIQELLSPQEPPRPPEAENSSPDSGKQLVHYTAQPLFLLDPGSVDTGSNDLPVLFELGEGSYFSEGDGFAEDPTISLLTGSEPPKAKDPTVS
How it was run: as §1

[3] = molecular target: T1, SPIC (Homo sapiens, UniProt Q8N5J4 1-248); details: protein: recombinant; tags: N-terminal GST; dsDNA, one strand shown
T1 sequence: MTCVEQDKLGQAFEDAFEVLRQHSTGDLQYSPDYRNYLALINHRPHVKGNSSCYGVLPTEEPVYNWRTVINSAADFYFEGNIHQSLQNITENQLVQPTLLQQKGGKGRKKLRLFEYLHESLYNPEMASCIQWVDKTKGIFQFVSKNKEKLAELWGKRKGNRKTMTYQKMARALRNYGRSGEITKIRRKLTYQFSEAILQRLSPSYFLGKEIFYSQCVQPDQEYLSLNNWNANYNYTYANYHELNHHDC
How it was run: as §1

[4] = molecular target: ELF4 (Homo sapiens, UniProt Q99607 1-663); details: protein: recombinant; tags: N-terminal GST; dsDNA, one strand shown
Chain of ELF4 (Q99607 whole entry): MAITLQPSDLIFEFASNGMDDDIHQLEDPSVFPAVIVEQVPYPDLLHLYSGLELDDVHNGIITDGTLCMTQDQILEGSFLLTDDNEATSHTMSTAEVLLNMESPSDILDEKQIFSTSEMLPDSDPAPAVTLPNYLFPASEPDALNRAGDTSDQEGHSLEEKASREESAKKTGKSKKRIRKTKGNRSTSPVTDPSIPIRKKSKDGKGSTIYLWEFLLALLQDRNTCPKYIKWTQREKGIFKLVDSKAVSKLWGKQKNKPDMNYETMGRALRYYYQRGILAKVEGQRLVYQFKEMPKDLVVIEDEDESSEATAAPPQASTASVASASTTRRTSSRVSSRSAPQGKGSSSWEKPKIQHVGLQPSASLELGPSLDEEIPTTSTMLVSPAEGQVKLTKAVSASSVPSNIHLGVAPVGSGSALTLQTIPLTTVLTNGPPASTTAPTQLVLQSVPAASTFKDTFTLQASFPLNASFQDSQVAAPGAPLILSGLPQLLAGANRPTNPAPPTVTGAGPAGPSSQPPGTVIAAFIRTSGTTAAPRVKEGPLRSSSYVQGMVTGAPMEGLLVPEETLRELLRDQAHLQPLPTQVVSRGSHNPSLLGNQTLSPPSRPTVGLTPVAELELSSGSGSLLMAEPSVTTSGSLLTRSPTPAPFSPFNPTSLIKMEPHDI
How it was run: as §1

[5] = molecular target: T2, ETV2 (Homo sapiens, UniProt O00321 1-342); details: protein: recombinant; tags: N-terminal GST; dsDNA, one strand shown
T2 sequence: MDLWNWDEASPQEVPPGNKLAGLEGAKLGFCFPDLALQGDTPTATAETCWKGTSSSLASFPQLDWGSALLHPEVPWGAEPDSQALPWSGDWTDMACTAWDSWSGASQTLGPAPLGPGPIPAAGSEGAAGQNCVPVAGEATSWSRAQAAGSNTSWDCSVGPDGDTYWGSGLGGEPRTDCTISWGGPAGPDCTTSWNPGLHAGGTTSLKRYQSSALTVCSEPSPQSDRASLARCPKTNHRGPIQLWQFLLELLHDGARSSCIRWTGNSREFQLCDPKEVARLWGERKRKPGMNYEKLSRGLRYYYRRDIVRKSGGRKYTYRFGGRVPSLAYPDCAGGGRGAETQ
How it was run: as §1

[6] = molecular target: T3, ELF3 (Homo sapiens, UniProt P78545 1-371); details: protein: recombinant; tags: N-terminal GST; dsDNA, one strand shown
T3 sequence: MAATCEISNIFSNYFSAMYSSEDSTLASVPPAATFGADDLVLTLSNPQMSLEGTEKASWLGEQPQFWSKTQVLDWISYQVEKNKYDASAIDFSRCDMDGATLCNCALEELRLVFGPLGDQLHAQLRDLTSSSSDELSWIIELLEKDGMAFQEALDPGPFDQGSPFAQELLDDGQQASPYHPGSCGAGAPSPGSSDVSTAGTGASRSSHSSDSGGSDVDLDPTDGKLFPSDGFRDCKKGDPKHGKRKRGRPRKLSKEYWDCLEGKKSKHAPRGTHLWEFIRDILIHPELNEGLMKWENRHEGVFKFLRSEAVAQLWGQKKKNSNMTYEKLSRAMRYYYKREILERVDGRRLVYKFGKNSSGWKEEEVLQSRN
How it was run: as §1

[7] = molecular target: CRX (Homo sapiens, UniProt O43186 1-299); details: protein: recombinant; tags: N-terminal GST; dsDNA, one strand shown
Chain of CRX (O43186 whole entry): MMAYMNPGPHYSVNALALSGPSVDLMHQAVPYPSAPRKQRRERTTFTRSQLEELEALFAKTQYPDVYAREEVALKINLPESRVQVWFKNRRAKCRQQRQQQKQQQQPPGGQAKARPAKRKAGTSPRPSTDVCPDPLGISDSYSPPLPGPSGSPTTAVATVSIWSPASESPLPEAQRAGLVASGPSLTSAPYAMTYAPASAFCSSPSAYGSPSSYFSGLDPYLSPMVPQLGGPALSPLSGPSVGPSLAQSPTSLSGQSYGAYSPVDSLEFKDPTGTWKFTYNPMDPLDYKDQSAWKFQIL
How it was run: as §1

[8] = molecular target: ETV1 (Homo sapiens, UniProt P50549 1-477); details: protein: recombinant; tags: N-terminal GST; dsDNA, one strand shown
Chain of ETV1 (P50549 whole entry): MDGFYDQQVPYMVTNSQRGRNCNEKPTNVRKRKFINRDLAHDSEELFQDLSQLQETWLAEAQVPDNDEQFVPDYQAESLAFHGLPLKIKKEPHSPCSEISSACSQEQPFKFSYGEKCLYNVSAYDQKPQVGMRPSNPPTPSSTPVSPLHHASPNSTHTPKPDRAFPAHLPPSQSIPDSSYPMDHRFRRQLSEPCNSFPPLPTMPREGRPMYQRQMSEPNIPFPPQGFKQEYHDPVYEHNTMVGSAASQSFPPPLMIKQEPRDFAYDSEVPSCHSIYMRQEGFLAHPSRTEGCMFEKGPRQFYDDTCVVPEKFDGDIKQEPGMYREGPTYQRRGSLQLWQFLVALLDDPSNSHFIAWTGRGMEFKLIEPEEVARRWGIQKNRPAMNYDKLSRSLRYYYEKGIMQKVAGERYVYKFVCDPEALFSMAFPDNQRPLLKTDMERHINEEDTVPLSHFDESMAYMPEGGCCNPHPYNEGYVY
How it was run: as §1

[9] = molecular target: T4, ETV3L (Homo sapiens, UniProt Q6ZN32 1-361); details: protein: recombinant; tags: N-terminal GST; dsDNA, one strand shown
T4 sequence: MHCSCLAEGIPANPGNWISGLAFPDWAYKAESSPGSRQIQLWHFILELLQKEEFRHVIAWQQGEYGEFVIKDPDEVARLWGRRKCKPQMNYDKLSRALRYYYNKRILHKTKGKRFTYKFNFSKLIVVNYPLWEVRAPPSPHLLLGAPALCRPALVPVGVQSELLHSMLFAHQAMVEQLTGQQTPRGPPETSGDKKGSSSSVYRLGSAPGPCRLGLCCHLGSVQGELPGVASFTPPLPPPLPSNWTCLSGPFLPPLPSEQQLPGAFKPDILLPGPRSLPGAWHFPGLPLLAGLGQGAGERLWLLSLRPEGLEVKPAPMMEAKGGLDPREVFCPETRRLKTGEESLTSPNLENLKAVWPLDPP
How it was run: as §1

[10] = molecular target: T5, ETS2 (Homo sapiens, UniProt P15036 1-469); details: protein: recombinant; tags: N-terminal GST; dsDNA, one strand shown
T5 sequence: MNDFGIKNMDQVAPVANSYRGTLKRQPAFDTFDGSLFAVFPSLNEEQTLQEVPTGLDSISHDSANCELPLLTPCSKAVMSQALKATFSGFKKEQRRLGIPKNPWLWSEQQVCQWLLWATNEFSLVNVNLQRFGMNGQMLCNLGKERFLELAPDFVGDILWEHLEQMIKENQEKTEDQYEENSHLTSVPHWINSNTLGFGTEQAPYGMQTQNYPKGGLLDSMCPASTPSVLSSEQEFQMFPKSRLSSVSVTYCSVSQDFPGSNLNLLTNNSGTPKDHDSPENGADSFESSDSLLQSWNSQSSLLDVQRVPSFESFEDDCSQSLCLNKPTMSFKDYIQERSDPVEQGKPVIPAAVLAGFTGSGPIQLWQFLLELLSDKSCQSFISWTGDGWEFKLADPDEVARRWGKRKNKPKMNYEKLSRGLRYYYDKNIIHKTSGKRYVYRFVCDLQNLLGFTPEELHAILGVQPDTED
How it was run: as §1

[11] = molecular target: T6, SPDEF (Homo sapiens, UniProt O95238 1-335); details: protein: recombinant; tags: N-terminal GST; dsDNA, one strand shown
T6 sequence: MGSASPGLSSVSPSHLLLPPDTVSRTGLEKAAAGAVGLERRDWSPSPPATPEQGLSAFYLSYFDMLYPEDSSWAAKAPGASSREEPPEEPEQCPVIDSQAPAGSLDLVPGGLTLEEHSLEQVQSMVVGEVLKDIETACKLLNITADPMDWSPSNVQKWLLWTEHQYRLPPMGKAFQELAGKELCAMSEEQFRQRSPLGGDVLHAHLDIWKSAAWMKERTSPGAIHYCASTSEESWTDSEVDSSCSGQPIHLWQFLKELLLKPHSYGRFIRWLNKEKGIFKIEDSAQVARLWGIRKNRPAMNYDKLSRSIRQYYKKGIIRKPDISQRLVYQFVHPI
How it was run: as §1

[12] = molecular target: T7, ETV7 (Homo sapiens, UniProt Q9Y603 1-341); details: protein: recombinant; tags: N-terminal GST; dsDNA, one strand shown
T7 sequence: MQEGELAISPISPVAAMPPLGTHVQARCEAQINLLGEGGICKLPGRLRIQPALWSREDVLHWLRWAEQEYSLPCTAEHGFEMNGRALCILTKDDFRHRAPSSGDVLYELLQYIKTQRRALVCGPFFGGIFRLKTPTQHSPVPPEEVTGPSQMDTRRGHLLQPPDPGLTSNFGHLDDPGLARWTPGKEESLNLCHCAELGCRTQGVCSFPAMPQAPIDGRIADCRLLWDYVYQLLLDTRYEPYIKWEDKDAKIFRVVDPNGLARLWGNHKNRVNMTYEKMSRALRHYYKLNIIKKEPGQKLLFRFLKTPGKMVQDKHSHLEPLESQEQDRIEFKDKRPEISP
How it was run: as §1

[13] = molecular target: T8, ETV3 (Homo sapiens, UniProt P41162-2 1-143); details: protein: recombinant; tags: N-terminal GST; dsDNA, one strand shown
T8 sequence: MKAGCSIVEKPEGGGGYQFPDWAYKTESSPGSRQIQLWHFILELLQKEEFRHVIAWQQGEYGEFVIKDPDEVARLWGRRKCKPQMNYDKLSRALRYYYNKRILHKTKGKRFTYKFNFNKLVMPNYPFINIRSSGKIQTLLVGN
How it was run: as §1

Chain of SPIB (Q01892 whole entry, the tested form may be a part): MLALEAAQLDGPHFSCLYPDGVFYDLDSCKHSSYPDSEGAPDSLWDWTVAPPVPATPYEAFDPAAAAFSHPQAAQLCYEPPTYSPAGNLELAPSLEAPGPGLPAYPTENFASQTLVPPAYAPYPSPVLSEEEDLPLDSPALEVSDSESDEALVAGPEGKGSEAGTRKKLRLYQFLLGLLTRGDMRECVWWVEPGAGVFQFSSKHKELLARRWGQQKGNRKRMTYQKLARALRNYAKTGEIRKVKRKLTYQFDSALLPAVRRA

Row | Sequence | binding signal [1] | binding signal [2] | binding signal [3] | binding signal [4] | binding signal [5] | binding signal [6] | binding signal [7] | binding signal [8] | binding signal [9] | binding signal [10] | binding signal [11] | binding signal [12] | binding signal [13]
1 | GATTCG | 1.04 fold enrichment (6-mer frequency, TF over GST control) | 1.23 fold enrichment (6-mer frequency, TF over GST control) | 1.16 fold enrichment (6-mer frequency, TF over GST control) | 1.05 fold enrichment (6-mer frequency, TF over GST control) | 1.02 fold enrichment (6-mer frequency, TF over GST control) | 1.09 fold enrichment (6-mer frequency, TF over GST control) | 1.06 fold enrichment (6-mer frequency, TF over GST control) | 1.03 fold enrichment (6-mer frequency, TF over GST control) | 1.06 fold enrichment (6-mer frequency, TF over GST control) | 1 fold enrichment (6-mer frequency, TF over GST control) | 1 fold enrichment (6-mer frequency, TF over GST control) | 1.01 fold enrichment (6-mer frequency, TF over GST control) | 1 fold enrichment (6-mer frequency, TF over GST control)
2 | GAGAAA |  | 1.49 fold enrichment (6-mer frequency, TF over GST control) |  |  |  |  |  |  |  |  |  |  | 

From PMC7862700, “An all-to-all approach to the identification of sequence-specific readers for epigenetic DNA modifications on cytosine”
